Data as given in the supplement of paper PMC7366291.
Structures can show the parent of a compound that is named as a salt. ± gives the standard deviation of the averaged measurements.

Each molecule was assayed on Danio rerio Tg(wt1b:EGFP) embryo, pronephros (assay: fraction of imaged embryos annotated as normal kidney; higher = less nephrotoxic; extreme values may be limits of the assay). Conditions: 25 µM; exposure: 24-48 hpf.
Outline: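 Dechorionated Tg(wt1b:EGFP) zebrafish embryos were incubated with 25 μM compound in 0.5% DMSO, 5 mM HEPES-buffered E3 and 0.003% PTU from 24 to 48 hpf at 28.5°C. Pronephroi were then imaged by widefield fluorescence, and the fraction of embryos per treatment assigned by hand to the normal-kidney category is given.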

| Structure (SMILES) | fraction of imaged embryos annotated as normal kidney |
| --- | --- |
| Nc1ccn([C@@H]2CS[C@H](CO)O2)c(=O)n1 [Lamivudine] | 0.667 |
| CC(=O)CC(c1ccccc1)c1c(O)c2ccccc2oc1=O (configuration not stated) [Warfarin] | 0.333 |
| C1CCC(C(CC2CCCCN2)C2CCCCC2)CC1 (configuration not stated) [Perhexiline maleate] | 0.909 |
| NS(=O)(=O)Cc1noc2ccccc12 [Zonisamide] | 0.917 |
| CNc1ncnc2c1ncn2[C@@H]1O[C@H](CO)[C@@H](O)[C@H]1O [N6-methyladenosine] | 1 |
| NS(=O)(=O)c1cc2c(cc1Cl)NC(CC1CCCC1)NS2(=O)=O (configuration not stated) [Cyclopenthiazide] | 1 |
| Clc1ccc(CCC(Cn2ccnc2)Sc2c(Cl)cccc2Cl)cc1 (configuration not stated) [Butoconazole nitrate] | 0 |
| CN(C)CC/C=C1\c2ccccc2CSc2ccccc21 [Dosulepin hydrochloride] | 0.833 |
| CN(C)CCN(Cc1cccs1)c1ccccn1 [Methapyrilene hydrochloride] | 0.917 |
| COc1ccc(-c2ccc(=N)n(CCCC(=O)O)n2)cc1 [Gabazine bromide] | 0.667 |
| CN(C)CCC=C1c2ccccc2CCc2ccccc21 [Amitryptiline hydrochloride] | 0.917 |
| C=CCSCC1Nc2cc(Cl)c(S(N)(=O)=O)cc2S(=O)(=O)N1 (configuration not stated) [Althiazide] | 0.5 |

What follows are molecules tested on Danio rerio Tg(wt1b:EGFP) embryo, pronephros (assay: pronephric angle neck segment to proximal convoluted tubule (mean of left and right), fold change vs DMSO control; higher = larger pronephric angle). Conditions: 25 µM; exposure: 24-48 hpf.
Outline: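 Dechorionated Tg(wt1b:EGFP) zebrafish embryos were incubated at 28.5°C from 24 to 48 hpf with 25 μM compound in HEPES-buffered E3 containing 0.5% DMSO and 0.003% PTU. Distances and angles between 16 manually set points on maximum projections of dorsal pronephros images were measured in Fiji, with values over 2 SD from the feature mean excluded. Each feature is a fold change relative to the mean of same-day DMSO-treated embryos.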

| Structure (SMILES) | pronephric angle neck segment |
| --- | --- |
| C[C@]12CC[C@@H]3c4ccc(OS(=O)(=O)O)cc4CC[C@H]3[C@@H]1CCC2=O [Estropipate] | 1.02 ± 0.012 |
| O=C(O)CCNC(=O)c1ccc(/N=N/c2ccc(O)c(C(=O)O)c2)cc1 [Balsalazide Sodium] | 1.08 ± 0.012 |
| Nc1nc2n[nH]nc2c(=O)[nH]1 [Azaguanine-8] | 0.984 ± 0.02 |
| NCCNCCNCCNCCN [Tetraethylenepentamine pentahydrochloride] | 1.02 ± 0.049 |
| CCCCOC(=O)c1ccc(O)cc1 [Butylparaben] | 1.11 ± 0.038 |
| CC(C)NCC(O)c1cc(O)cc(O)c1 (configuration not stated) [Metaproterenol sulfate, orciprenaline sulfate] | 1.08 ± 0.07 |
| CC1CC(OC(=O)c2ccccc2O)CC(C)(C)C1 (configuration not stated) [Homosalate] | 1.15 ± 0.044 |
| O=C1O[C@H]([C@@H](O)CO)C(O)=C1O [Ascorbic acid] | 1.03 ± 0.025 |
| CCCCOC(=O)c1ccc(N)cc1 [Butamben] | 0.9834 ± 0.0087 |
| Cc1ccnc(NS(=O)(=O)c2ccc(N)cc2)n1 [Sulfamerazine] | 0.974 ± 0.085 |
| CN1CCCN=C1/C=C/c1cccc(O)c1 [Oxantel pamoate] | 1.03 ± 0.034 |
| NC(=O)c1cnccn1 [Pyrazinamide] | 0.9361 ± 0.0033 |
| CN(C)C(=N)NC(=N)N [Metformin hydrochloride] | 1.08 ± 0.042 |
| CCC(=O)[C@@]1(C)[C@H](C)C[C@H]2[C@@H]3CCC4=CC(=O)C=C[C@]4(C)[C@H]3[C@@H](O)C[C@@]21C [Rimexolone] | 0.965 ± 0.031 |
| COc1cc(-c2ccc(=O)[nH]n2)ccc1OC(F)F [Zardaverine] | 0.994 ± 0.013 |
| O=C1[C@H]2CCCC[C@H]2C(=O)N1CCCCN1CCN(c2nsc3ccccc23)CC1 [Perospirone] | 1.05 ± 0.017 |
| NC[C@H]1O[C@H](O[C@H]2[C@H](O[C@@H]3O[C@H](CO)[C@@H](O)[C@H]3O)[C@@H](O)[C@H](N)C[C@@H]2N)[C@H](N)[C@@H](O)[C@@H]1O [Ribostamycin sulfate salt] | 1.06 ± 0.061 |
| CN(C)CCN1C(=O)c2ccccc2N(C)c2ccccc21 [Dibenzepine hydrochloride] | 0.967 ± 0.086 |
| CCCCC(CC)CN1CN(CC(CC)CCCC)CC(C)(N)C1 (configuration not stated) [Hexetidine] | 0.9331 ± 0.005 |
| CCN(CC)CCOC(=O)C1(c2ccc([N+](=O)[O-])cc2)CCCC1 [Nitrocaramiphen hydrochloride] | 0.984 ± 0.075 |

| Structure (SMILES) | pronephric angle neck segment |
| --- | --- |
| CC(C)(C)C(=O)OCOC(=O)[C@@H]1N2C(=O)[C@@H](/N=C/N3CCCCCC3)[C@H]2SC1(C)C [Pivmecillinam hydrochloride] | 1.04 ± 0.012 |
| CO/N=C(\C(=O)N[C@@H]1C(=O)N2C(C(=O)O)=C(COC(C)=O)CS[C@H]12)c1csc(N)n1 [Cefotaxime sodium salt] | 0.982 ± 0.017 |
| Cc1cc2c(cc1S(N)(=O)=O)S(=O)(=O)CCC2 [Meticrane] | 1.01 ± 0.04 |
| COc1cc(C(=O)OCCCN2CCCN(CCCOC(=O)c3cc(OC)c(OC)c(OC)c3)CC2)cc(OC)c1OC [Dilazep dihydrochloride] | 1.08 ± 0.089 |
| C=C1c2c(Cl)ccc(O)c2C(=O)C2=C(O)[C@]3(O)C(=O)C(C(N)=O)=C(O)[C@@H](N(C)C)[C@@H]3[C@@H](O)[C@H]12.O=C(O)c1cc(S(=O)(=O)O)ccc1O [Meclocycline sulfosalicylate] | 0.9562 ± 0.0078 |
| O=C(O)c1ccccc1OP(=O)(O)O [Fosfosal] | 0.9628 ± 0.0065 |
| CCOC(=O)n1ccn(C)c1=S [Carbimazole] | 1.052 ± 0.0026 |
| CC(C)Nc1cccnc1N1CCN(C(=O)c2cc3cc(NS(C)(=O)=O)ccc3[nH]2)CC1 [Delavirdine] | 0.921 ± 0.045 |
| Nc1ccn([C@@H]2CS[C@H](CO)O2)c(=O)n1 [Lamivudine] | 0.987 ± 0.031 |
| CC(=O)CC(c1ccccc1)c1c(O)c2ccccc2oc1=O (configuration not stated) [Warfarin] | 1.25 ± 0.027 |
| C1CCC(C(CC2CCCCN2)C2CCCCC2)CC1 (configuration not stated) [Perhexiline maleate] | 1.006 ± 0.00027 |
| NS(=O)(=O)Cc1noc2ccccc12 [Zonisamide] | 1.02 ± 0.017 |
| CNc1ncnc2c1ncn2[C@@H]1O[C@H](CO)[C@@H](O)[C@H]1O [N6-methyladenosine] | 1.01 ± 0.065 |
| NS(=O)(=O)c1cc2c(cc1Cl)NC(CC1CCCC1)NS2(=O)=O (configuration not stated) [Cyclopenthiazide] | 1 ± 0.012 |
| Clc1ccc(CCC(Cn2ccnc2)Sc2c(Cl)cccc2Cl)cc1 (configuration not stated) [Butoconazole nitrate] | 1.25 ± 0.056 |
| CN(C)CC/C=C1\c2ccccc2CSc2ccccc21 [Dosulepin hydrochloride] | 0.995 ± 0.03 |
| CN(C)CCN(Cc1cccs1)c1ccccn1 [Methapyrilene hydrochloride] | 0.9838 ± 0.0071 |
| COc1ccc(-c2ccc(=N)n(CCCC(=O)O)n2)cc1 [Gabazine bromide] | 1.02 ± 0.026 |
| CN(C)CCC=C1c2ccccc2CCc2ccccc21 [Amitryptiline hydrochloride] | 1.02 ± 0.072 |
| C=CCSCC1Nc2cc(Cl)c(S(N)(=O)=O)cc2S(=O)(=O)N1 (configuration not stated) [Althiazide] | 1.09 ± 0.083 |
